Screening data (PubChem)
rCAG RNA binder = r(CAG) repeat RNA binding; TO-PRO-1 dye displacement fluorescence; inhibition, % at 3 µM; 1.3% of 370,000 active; AID 651821;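 active = inhibition above the plate cutoff, the mean of all test compounds on that plate plus 3 SD, cut at about 35% in these data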;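 also: 0% = DMSO alone and 100% = 100 µM mitoxantrone as full dye displacement; higher means more dye released from RNA so lower well fluorescence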
Rtt109 Vps75 = inhibitors of Candida albicans Rtt109/Vps75 histone acetyltransferase; Q5AAJ8; purified Rtt109/Vps75, ThioGlo CoA-SH fluorescence, 4 h; inhibition, % at 34.9 µM; 0.16% of 330,000 active; AID 540336;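 active = inhibition of at least 50% in every replicate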
ABHD5-PLIN5 inh = inhibitors of human ABHD5-perilipin-5 interaction; 0.78% of 360,000 active; AID 602281; Q00G26+Q8WTS1; inhibition, % at 4 µM; Split G. princeps luciferase complementation, luminescence, 4 h;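 active = inhibition above the mean inhibition across every tested compound plus 3 SD, cut at about 22% in these data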;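 also: 0% = DMSO only wells and the 100% control is not disclosed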
Target sequence (Q00G26 whole entry, looked up): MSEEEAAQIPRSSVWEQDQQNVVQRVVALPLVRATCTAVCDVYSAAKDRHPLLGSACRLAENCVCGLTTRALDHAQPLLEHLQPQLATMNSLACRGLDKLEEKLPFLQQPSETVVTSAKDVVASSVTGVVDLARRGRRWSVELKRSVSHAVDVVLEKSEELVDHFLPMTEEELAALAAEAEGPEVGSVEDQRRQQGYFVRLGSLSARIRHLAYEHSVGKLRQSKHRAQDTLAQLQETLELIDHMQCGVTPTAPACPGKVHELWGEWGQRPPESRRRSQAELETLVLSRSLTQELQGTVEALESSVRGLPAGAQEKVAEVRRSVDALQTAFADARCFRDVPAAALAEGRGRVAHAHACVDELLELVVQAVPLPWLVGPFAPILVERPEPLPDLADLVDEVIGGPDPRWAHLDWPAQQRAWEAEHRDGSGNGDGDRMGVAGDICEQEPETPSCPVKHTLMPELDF
Target sequence (Q8WTS1 whole entry, looked up): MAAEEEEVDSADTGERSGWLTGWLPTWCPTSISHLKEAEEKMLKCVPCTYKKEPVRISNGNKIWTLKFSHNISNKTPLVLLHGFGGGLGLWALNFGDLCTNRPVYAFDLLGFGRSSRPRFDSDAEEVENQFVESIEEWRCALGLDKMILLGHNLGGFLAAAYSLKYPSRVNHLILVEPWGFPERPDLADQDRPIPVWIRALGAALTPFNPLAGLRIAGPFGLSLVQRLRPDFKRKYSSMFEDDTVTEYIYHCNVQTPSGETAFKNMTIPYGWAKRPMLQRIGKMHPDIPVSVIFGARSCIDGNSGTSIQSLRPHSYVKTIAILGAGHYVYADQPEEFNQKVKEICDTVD
LANA-H2A inh = blocks KSHV LANA binding to histone H2A/H2B | Q9QR71 | cell-free LANA-H2A/H2B peptide, fluorescence polarization | inhibition, % (test concentration not listed) | 0.6% of 320,000 active; in the data active = inhibition mostly above about 10%, no sharp cut-off; inactive = mostly below about 6.7%
ALR inh = blocks human ALR sulfhydryl oxidase activity; 3.8% of 290,000 active; purified ALR, DTT oxidation, H2O2 HRP-luminol luminescence; AID 485317; inhibition, % (concentration not given with the values);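 active = mean replicate inhibition above about 79%, with every replicate also reaching it, limit read from the data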
PRMT1 FP inh = PRMT1 (human) inhibition, primary screen. inhibition, % at 2.79 µM. recombinant PRMT1, activity-based probe fluorescence polarization. 1.3% of 370,000 active. AID 652257. Q99873;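 active = inhibition above about 21% made by adding two undisclosed values, limit read from the data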
PRMT1 inh conf = PRMT1 (human) inhibition, FP confirmation; 42% of 3,300 active; AID 687036; recombinant His-PRMT1, activity-based probe fluorescence polarization; inhibition, % at 2.79 µM; shares compounds with PRMT1 FP inh;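 active = mean inhibition across replicates above the hit cutoff derived for the earlier primary screen, cut at about 22% in these data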
An asterisk follows results filed as active; i = inactive; . = no result shown. Shown are actives, neighbours in structure and some others; about 5.9% of the full set was active somewhere.

SMILES	rCAG RNA binder	Rtt109 Vps75	ABHD5-PLIN5 inh	LANA-H2A inh	ALR inh	PRMT1 FP inh	PRMT1 inh conf
Cc1cc(O)cc2c1C(=O)/C(=C/c1ccco1)O2	7.6	-4.4	3.2	3.9	.	28.2*	18.8
CC(=O)Oc1ccc(N2C(=O)C3C4C=CC(O4)C3C2=O)cc1 (stereo not drawn)	0.1	-7.5	10.1	2.3	-11.9	94.7*	26.8*
CC(=O)Nc1ccc(/C=N/Nc2nc3ccccc3s2)cc1	12.1	-7.3	1.6	.	.	6.0	.
CC(C)OCCCNC(=S)Nc1ccc(S(N)(=O)=O)cc1	0.4	-13.5	-1.1	-1.7	-3.7	40.1*	58.5*
COc1ccc(-c2c(Cc3ccccc3)nc(NC(=O)c3ccccc3)n2Cc2ccccc2)cc1	7.8	.	.	.	.	-7.5	.
COc1ccc2nc(C)cc(SCC(=O)N/N=C/c3c(OC)ccc4ccccc34)c2c1	3.3	2.3	-2.2	7.8	.	-0.1	.
CC(C)CNC(=O)c1ccc(-c2ccc(F)c(F)c2)c2ccoc12	-0.8	.	-2.9	.	.	5.0	.
Cc1nc2sc(C(c3ccco3)N3CCc4ccccc4C3)c(O)n2n1 (stereo not drawn)	17.4	3.6	15.0	-0.4	10.6	45.2*	15.2
CCN1CCN(C(=O)CN(CC)S(=O)(=O)c2ccc3ccccc3c2)CC1	-6.5	10.1	3.4	0.2	.	-1.9	.
CCCN(CCC)Cc1cc(=O)oc2ccccc12	2.2	.	.	.	.	-1.5	.
N#CC1=C2SCN(Cc3ccco3)CN2C(=O)CC1c1c(F)cccc1Cl (stereo not drawn)	21.7	-1.2	6.7	0.9	-34.4	52.2*	7.7
CC(=O)N1c2ccccc2Sc2ccc3ccccc3c21	0.8	.	0.8	.	.	-9.6	.
Cc1c(N2C(=O)/C(=C\C3CC=CCC3)SC2=S)c(=O)n(-c2ccccc2)n1C (stereo not drawn)	7.1	-16.5	-7.7	.	.	43.0*	25.4*
O=C(C1CCN(C2CC(=O)N(c3cccc(Cl)c3)C2=O)CC1)N1CCCC1 (stereo not drawn)	-4.5	3.4	8.6	-3.2	1.9	29.8*	3.7
CNc1sc(C(=O)c2cccs2)c(N)c1-c1nc2ccccc2s1	30.7	4.5	-0.2	3.3	3.0	3.5	.
CCC(=O)Nc1nc(C)c(-c2csc(Nc3cccc(O)c3)n2)s1	16.7	-6.7	-9.4	1.3	25.1	48.9*	4.9
CCCN1CNC(=S)N(CC2CCCO2)C1 (stereo not drawn)	-3.5	0.9	-3.3	-2.3	-15.0	66.5*	-4.2
O=[N+]([O-])c1ccc(CSc2ccc(S(=O)(=O)N3CCCC3)cn2)cc1	.	-8.3	-6.5	-9.5	.	.	.
CC1CCN(c2nc(-c3ccco3)c3c(c2C#N)CC(C)(C)OC3)CC1	25.6	0.6	22.8*	-0.1	.	28.1*	24.1*
Cc1ccc(CN(Cc2cc3cc4c(cc3[nH]c2=O)OCCO4)Cc2nnnn2Cc2ccco2)cc1	31.7	6.5	0.2	i	-4.1	43.2*	13.2
CC1(C)OC(=O)C2=C(C[C@@H](CCc3ccccc3)O[C@H]2CCc2cccc(Cl)c2)O1	3.7	.	-10.6	.	.	-2.2	.
COc1ccc(CN2C(=O)CSCC2(C)C(=O)Nc2c(C)cccc2C)cc1 (stereo not drawn)	4.9	.	-0.2	.	.	-3.7	.
Cc1ccc(CNS(=O)(=O)c2ccc(CN3C(=O)c4cccnc4C3=O)cc2)o1	-0.7	-3.0	11.1	2.6	6.1	26.1*	13.4
O=C1NNC(c2ccccc2)=N/C1=C\c1ccccc1Cl	8.1	2.1	-9.6	.	.	-0.7	.
CN1Cc2sc(NC(=S)NC(=O)c3ccccc3)c(C#N)c2CC1(C)C	8.2	.	.	-7.5	17.7	70.9*	8.9
SMILES	rCAG RNA binder	Rtt109 Vps75	ABHD5-PLIN5 inh	LANA-H2A inh	ALR inh	PRMT1 FP inh	PRMT1 inh conf
CC1=C(C(=O)O)N2C(=O)C(NC(=O)c3ccn(C)n3)C2SC1 (stereo not drawn)	3.0	-3.7	-7.8	1.1	-5.8	5.8	.
Nc1c(C(=O)Nc2ccccc2)sc2nc(N3CCOCC3)c3c(c12)CCCC3	13.3	.	-9.8	.	.	34.5*	20.2
CCCNC(=O)c1ccc2snnc2c1	4.2	-6.4	5.7	-2.6	-8.7	9.3	.
COc1ccc(C(=O)Nc2ccc3nc(C)c(C)nc3c2)cc1	-0.4	-21.9	5.6	10.4	-13.5	-0.2	.
Cc1sc2c3ccsc3ccc2[n+]1C	-5.5	114.7*	-0.9	1.2	55.7	67.0*	58.6*
COc1cc(/C=C2\SC(=Nc3ccc(F)cc3)N(c3ccc(F)cc3)C2=O)ccc1OCC(=O)O	.	.	.	4.8	6.0	.	.
COC(=O)CSCc1nc2ccccc2[nH]c1=O	2.7	-3.8	-1.2	-1.9	99.3*	34.0*	55.4*
COc1ccc(OC)c(S(=O)(=O)N2CCCCC2C(=O)N2CCN(Cc3ccc(F)cc3)CC2)c1 (stereo not drawn)	6.8	.	.	.	.	5.0	.
COc1ccc(S(=O)(=O)NNS(=O)(=O)c2ccc(OC)c(OC)c2)cc1OC	.	.	-13.9	.	.	.	.
Cc1ccc(C2(C)NC(=O)N(CC(=O)Nc3nc(-c4ccccn4)cs3)C2=O)cc1 (stereo not drawn)	2.4	9.9	-8.1	-1.9	-6.7	25.8*	37.8*
COc1cccc(/C=N/n2c(-c3cccs3)n[nH]c2=S)c1	18.3	1.7	-1.0	-2.7	16.5	27.5*	19.9
O=C(Nc1ccncc1)c1ccc(Cl)c(Cl)c1	0.0	1.0	4.2	-1.3	3.9	27.6*	-4.8
Cn1c(=O)c(NCCO)c2c3c(cccc31)C(=O)c1ccccc1-2	i	-11.9	6.8	184.9*	-37.2	184.3*	184.2*
Cc1cc(-c2nnc(SCC(=O)Nc3cccc4ccccc34)n2N)n[nH]1	5.5	.	.	.	.	5.9	.
CN(C)/C=C1/Sc2ccccc2C1=O	3.3	-9.7	-2.3	-0.8	-8.1	57.1*	28.6*
CCN(CC)c1ccc(/C=N/n2c(-c3ccccc3Br)n[nH]c2=S)cc1	27.8	7.7	-10.3	-1.1	97.0*	25.2*	7.7
COc1ccc(Cl)cc1CNC[C@H]1O[C@@H](n2cnc3c(=O)[nH]c(N)nc32)[C@H](O)[C@@H]1O	3.9	.	-0.8	.	.	5.3	.
CCC1(CC)Cc2ccccc2C(CC(=O)N2CCOCC2)=N1	-2.6	21.0	0.1	3.6	1.1	35.2*	30.8*
COC(=O)[C@H]1C[C@]2(C/C=C(\C)CCC=C(C)C)c3ccccc3N[C@H]2N1	.	.	.	.	.	-3.3	.
COCCNC(=S)N(C)[C@H]1C[C@H]2c3[nH]c4ccccc4c3CCN2C(=O)[C@H]1[C@H](C)O	5.8	.	.	.	.	5.3	.
COc1cccc(-c2nnc(SCC(=O)Nc3ccc(OCc4ccccc4)cc3)n2Cc2ccco2)c1	9.7	.	.	.	.	-1.4	.
O=S(=O)(O)c1cc(O)ccc1O	-0.8	-3.3	-8.5	5.8	16.0	8.6	.
